Assay results taken from PubChem BioAssay (NCATS).
Calls of active or inactive are those of the source. The rule behind the calls is not given here.

test: qHTS assay for small molecule activators of the human pregnane X receptor (PXR) signaling pathway (AID 720659); conditions: DPX-2 HepG2 CYP3A4-luciferase, 24 h; series mostly up to 92.3 µM; activation: at the top concentration; note: 0% is about no effect

SMILES	activation
OC[C@@H](O)[C@@H](O)[C@H](O)[C@@H](O)CO	-5.66% (inactive)
Cc1cc(O)c2c(c1)C(=O)c1cccc(O)c1C2=O	-12.8% (inactive)
CC(C=CC1=C(C)CCCC1(C)C)=CC=CC(C)=CC(=O)Nc1ccc(O)cc1	-21.2% (inactive)
O=C1c2cccc(O)c2C(=O)c2c(O)cc(CO)cc21	23.9% (inactive)
